Measured values taken from PubChem BioAssay (NCI).
The panel holds about 83,000 compounds, 20% with a hit somewhere; the sample as a whole holds those more often.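 Results are percent growth after 48 hours of single-concentration exposure. 100 means growth as in untreated cells, lower positive values show inhibition; negative values down to -100 show cell death.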 Values without a mark were called inactive. Calls of active or inactive are those of the source. The calls were made as follows: active = growth percent below 10; inactive = the rest.

Legend:
Assay in all cases: NCI-60 one-dose screen, 48 h (100 = growth as untreated, 0 = no growth, -100 = all killed)
Conditions in all cases: 10 µM unless noted
[1] = tested on: HCT-15 colon
[2] = tested on: HT29 colon
[3] = tested on: SNB-75 CNS
[4] = tested on: SNB-19 CNS
[5] = tested on: U251 CNS
[6] = tested on: PC-3 prostate
[7] = tested on: SK-MEL-5 melanoma
[8] = tested on: UACC-62 melanoma
[9] = tested on: LOX IMVI melanoma
[10] = tested on: SK-MEL-28 melanoma

Row | SMILES | growth [1] | growth [2] | growth [3] | growth [4] [%] | growth [5] | growth [6] | growth [7] | growth [8] | growth [9] | growth [10]
1 | C=C(C)[C@@H]1CC[C@]2(C(=O)O)CC[C@]3(C)[C@H](CC[C@@H]4[C@@]5(C)C[C@@H](CC#Cc6ccc(Br)cc6)C(=O)C(C)(C)[C@@H]5CC[C@]43C)[C@@H]12 | 65.6% | 30.7% | 70.9% | 40.7 | 3.58% (active) | 28.7% | 68.6% | -29% (active) | 52% | -35.5% (active)
2 | Cc1cc(C)n(Nc2nc3ccccc3[nH]c2=O)c(=O)c1C#N | 102% | 110% | 79.5% | 93.1 | 95.4% | 94.8% | 95.3% | 94.8% | 91.5% | 104%
3 | COc1ccc(C(=O)c2cc3c(N)c(C(=O)Nc4ccc(Br)cc4)sc3nc2C)cc1 | 69.3% | 74.9% | -0.922% (active) | 56.6 | 58.7% | 74.2% | 81.5% | 73.4% | 84.5% | 86.4%
4 | CC(C)(C)OC(=O)N1CCN(c2ccc(N)cc2)C(=O)C1 | 100% | 117% | 87% | 99.9 | 107% | 109% | 99.2% | 98.1% | 99.1% | 104%
5 | COc1ccccc1-c1c(-c2ccc(Cl)cc2)c2cc3c(cc2[nH]c1=O)OCCO3 | 73.5% | 69.6% | 88.6% | 94.9 | 75.3% | 41.5% | 63.8% | 71% | 73.9% | 90.4%
6 | O=c1[nH]nc(-c2ccc(Cl)cc2)cc1Cc1cccc([N+](=O)[O-])c1 | 105% | 116% | 110% | 88.5 | 92.1% | 91.1% | 79.3% | 74.3% | 93.5% | 109%
7 | CC[C@@]12C=CCN3CC[C@]4(c5cc(NC(=O)COc6cc(OCC(=O)Nc7cc8c(cc7OC)N(C)[C@H]7[C@@](O)(C(=O)OC)[C@H](OC(C)=O)[C@]9(CC)C=CCN%10CC[C@]87[C@@H]%109)cc7oc(-c8ccccc8)cc(=O)c67)c(OC)cc5N(C)[C@@H]4[C@](O)(C(=O)OC)[C@H]1OC(C)=O)[C@H]32 | 34.7% | 1.38% (active) | 82.5% | 58.5 | -3.12% (active) | 23% | 103% | 93.8% | 7.97% (active) | 112%
8 | COc1cccc(CCC(=O)c2cc3c(N)c(C(=O)Nc4ccccc4)sc3nc2C)c1 | 17.5% | 16.7% | 9.14% (active) | 38.5 | 26.2% | 49.8% | 8.92% (active) | 28.3% | 26.4% | 42%
9 | Nc1ncc(C#Cc2cncc(NC(=O)c3cccc(C(F)(F)F)c3)c2)c2cccnc12 | 56.6% | 27.4% | 60.7% | 94.9 | 53.5% | 49.9% | 34% | 55.7% | 5.77% (active) | 33.6%
10 | CN1CCN(c2ccc(NC3=C(Cl)C(=O)c4ncccc4C3=O)cc2C#N)CC1 | 48.2% | 103% | 81.1% | 96.8 | 56.1% | 60.6% | 97.5% | 83.4% | -61.6% (active) | -50.9% (active)
11 | O=C1OC(=O)C2C1CC=CC2c1ccccc1 (stereo not given) | 105% | 86.3% | 83.7% | 93.7 | 87.8% | 73.1% | 98.6% | 94.4% | 71.7% | 91.8%
12 | O=C1c2ccccc2-c2c1c1c(NCCCO)nc3ccccc3c1n2Cc1ccccc1 | 66% | 5.61% (active) | -1.82% (active) | 16.7 | 7.89% (active) | 33.8% | -82.6% (active) | 17.5% | 2.25% (active) | -3.55% (active)
13 | CCN(CCNc1cc(OC)cc2cccnc12)CCc1ccccc1 | 73.1% | 70% | 83.7% | 98.1 | 101% | 87.5% | 95.3% | 99.8% | 86.5% | 102%
14 | CCOC(=O)C1=C(C)NC(C)=C(C(=O)OCC)C1c1cc(Br)c(O)c(OC)c1 | 30.9% | 71.4% | 8.16% (active) | 45.2 | 33.1% | 32.6% | 19.5% | 48.8% | 36.7% | 47.5%
15 | COc1nc(N)nc(-n2c(-c3ccc(C)cc3)nc3ccccc32)c1NCc1ccc(C)cc1 | 94.8% | 94.7% | 75.5% | 86.5 | 83% | 65.7% | 96.8% | 64.4% | 87.8% | 107%
16 | N#Cc1cc(-c2nc3ccccc3s2)c(=O)n(NS(=O)(=O)c2ccc(Cl)cc2)c1N | 103% | 109% | 63.1% | 102 | 102% | 98.5% | 99.5% | 88.2% | 97% | 111%
17 | O=C(Nc1ccc(F)cc1)c1c(NC(=O)C(F)(F)F)sc2c1CCCCC2 | 11.5% | 5.86% (active) | -23% (active) | 13.3 | 6.02% (active) | 3.29% (active) | -55.6% (active) | 3.56% (active) | 15% | 12.2%
18 | CN(C)CCCn1c2c(c3ccc(-c4ccn[nH]4)cc3c1=O)C(=O)c1ccccc1-2 | 10.9% | 15.5% | 53.1% | 22.7 | 16.9% | 52.3% | 31.5% | 50.3% | 15% | 89.8%
19 | O=S(=O)(NCCNc1nccc(-c2c(-c3ccc(F)c(O)c3)nc3sccn23)n1)c1ccccc1 | 92.3% | 64.6% | 137% | 113 | 98.8% | 67.8% | 58.1% | -0.791% (active) | 27.7% | 16.8%
20 | COc1ccc2c(c1)OC13Oc4cc(OC)ccc4C=C1CCCC3=C2 | 12.8% | 8.16% (active) | 74.6% | 54.7 | 35% | 23.6% | 40.3% | 14.8% | -32.1% (active) | 63%
21 | CCCC1C(C(=O)OCC)=C(N)Oc2cc(O)ccc21 (stereo not given) | 96.7% | 97.8% | 76.9% | 103 | 104% | 77.5% | 96.5% | 94.8% | 90.4% | 114%
22 | CC(Oc1ccc(C(=O)NS(=O)(=O)C(C)(C)C)cc1C(F)(F)F)c1ccc(Oc2ccccc2)cn1 (stereo not given) | 41.5% | 59.5% | 48.1% | 63.8 | 58.1% | 93.8% | 45.1% | 36.7% | 60.1% | 61%
23 | CCCCCCC/C=C/[C@H]1O[C@]2(O)C(=O)C=C3C[C@@H](O[C@@H]4O[C@H](CO)[C@@H](O)C(O)[C@@H]4O)C[C@@H]3[C@H]2C=C1C (stereo not given in full) | -25% (active) | -12.2% (active) | 48.4% | 13 | -60.5% (active) | -26.8% (active) | 6.77% (active) | -52.4% (active) | -76.1% (active) | -26% (active)
24 | COc1cc(C2CC(c3cccc(Nc4ccncc4)c3)=NN2c2cc(Cl)cc(Cl)c2)cc(OC)c1OC (stereo not given) | -40.4% (active) | -28% (active) | 25.9% | 50.7 | -51.1% (active) | -36.1% (active) | 2.57% (active) | 94.5% | -90.9% (active) | -78.5% (active)
25 | c1ccc(C2CC(c3cccc(Nc4ccncc4)c3)=NN2c2ccccc2)cc1 (stereo not given) | -15.7% (active) | 1.62% (active) | 77.3% | 89.1 | 25.6% | 54.5% | 75.3% | 96.8% | 43.7% | -56.2% (active)
26 | C=C(C)[C@@H]1CC[C@]2(C(=O)NCC(=O)OC)CC[C@]3(C)[C@H](CC[C@@H]4[C@@]5(C)Cc6c([nH]c7ccccc67)C(C)(C)[C@@H]5CC[C@]43C)[C@@H]12 | 81.9% | 60.8% | 114% | 82.5 | 58.9% | 49.1% | 81.7% | 76.6% | 70.7% | 95%
